PubChem BioAssay (NCI)
The panel holds about 79,000 compounds, 15% with a hit somewhere; the sample as a whole holds those more often. The source made the active and inactive calls. No stated cut-off is given here; in the data, active means growth inhibition above about 70%; inactive means the rest.

Legend:
[1] = NCI Yeast Anticancer Drug Screen. Data for the rad50 strain (AID 155);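 further: 0% = growth of vehicle-only cultures of the same strain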; conditions: S. cerevisiae rad50 strain growth inhibition, active compounds read high
In short: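 Growth of the mutant yeast was measured after compound exposure and referenced to vehicle-treated cultures.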

[2] = NCI Yeast Anticancer Drug Screen. Data for the mec2-1 strain (AID 157); conditions: S. cerevisiae mec2-1 strain, active compounds read high
In short: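 Vehicle-treated cultures served as reference for growth inhibition of compound-exposed mec2-1 yeast.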

[3] = NCI Yeast Anticancer Drug Screen. Data for the sgs1 mgt1 strain (AID 161);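 further: 0% = growth of cultures given vehicle only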; conditions: S. cerevisiae sgs1 mgt1 strain, active compounds read high
In short: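 Genetically altered yeast, compound exposure, growth inhibition relative to vehicle.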

[4] = NCI Yeast Anticancer Drug Screen. Data for the cln2 rad14 strain (AID 165);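 further: 0% = growth equal to vehicle treated cultures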; conditions: S. cerevisiae cln2 rad14 strain, active compounds read high
In short: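 Each compound was tested on cln2 rad14 yeast. Inhibition of growth was calculated against vehicle-exposed controls.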

[5] = NCI Yeast Anticancer Drug Screen. Data for the bub3 strain (AID 167); conditions: S. cerevisiae bub3 mutant strain, active compounds read high
In short: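 Whole-cell yeast assay. The mutant strain was incubated with compounds, and growth inhibition was determined by comparison with vehicle-treated cells.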

[6] = NCI Yeast Anticancer Drug Screen. Data for the mlh1 rad18 strain (AID 175); conditions: S. cerevisiae mlh1 rad18 strain growth inhibition, active compounds read high
In short: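 Vehicle-treated cultures served as the reference for growth inhibition in a yeast strain carrying DNA damage repair alterations exposed to each compound.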

[7] = at 5.0 µM (retest, dose inferred, filed as 0.5)
[8] = at 50.0 µM (retest, dose inferred, filed as 5.0)

Measured: growth inhibition

COC(=O)Nc1nc2ccc(C(=O)c3ccccc3)cc2[nH]1
active: [5]; at 50.0 µM 71.5%
inactive: [1]; [7] 0% | [1]; [8] -9% | [1]; at 50.0 µM 55% | [2]; [7] 3% | [2]; [8] -7% | [2]; at 50.0 µM 46.9% | [3]; [7] -1% | [3]; [8] -5% | [3]; at 50.0 µM 43.8% | [4]; [7] -1% | [4]; [8] -24% | [4]; at 50.0 µM 45% | [5]; [7] 10% | [5]; [8] 16% | [6]; [7] 1% | [6]; [8] 17% | [6]; at 50.0 µM 67.5%

CCCc1cc(=O)oc2c3c(c4c(c12)OC(C)(C)C=C4)O[C@@H](C)[C@H](C)[C@H]3O
active: [1]; [8] 91% | [1]; at 50.0 µM 96.7% | [2]; [8] 94% | [2]; at 50.0 µM 94.8% | [3]; [8] 95% | [4]; [8] 93% | [4]; at 50.0 µM 92.4% | [5]; [8] 94% | [5]; at 50.0 µM 96.5% | [6]; [8] 93% | [6]; at 50.0 µM 95.1%
inactive: [1]; [7] -1% | [2]; [7] 0% | [3]; [7] 11% | [3]; at 50.0 µM 51.8% | [4]; [7] 2% | [5]; [7] -2% | [6]; [7] 1%

Cn1cc(NC(=O)Nc2cc(C(=O)Nc3cc(C(=O)Nc4ccc5cc(S(=O)(=O)O)cc(S(=O)(=O)O)c5c4)n(C)c3)n(C)c2)cc1C(=O)Nc1cc(C(=O)Nc2ccc3cc(S(=O)(=O)O)cc(S(=O)(=O)O)c3c2)n(C)c1
inactive: [1]; [7] 68% | [2]; [7] 36% | [3]; [7] 69% | [4]; [7] 33% | [5]; [7] 44%
active: [1]; [8] 98% | [1]; at 50.0 µM 91% | [2]; [8] 99% | [2]; at 50.0 µM 93.7% | [3]; [8] 99% | [3]; at 50.0 µM 93.5% | [4]; [8] 99% | [4]; at 50.0 µM 92.7% | [5]; [8] 98% | [5]; at 50.0 µM 92.5% | [6]; [7] 76% | [6]; [8] 98% | [6]; at 50.0 µM 90.8%

CCCCCCCCCCCCCC(=O)N1CCOCC1
inactive: [1]; [7] 0% | [2]; [7] -3% | [3]; [7] -3% | [4]; [7] -1% | [5]; [7] 4% | [6]; [7] 7%
active: [1]; [8] 99% | [1]; at 50.0 µM 97.8% | [2]; [8] 100% | [2]; at 50.0 µM 99.7% | [3]; [8] 99% | [3]; at 50.0 µM 98% | [4]; [8] 99% | [4]; at 50.0 µM 96.5% | [5]; [8] 99% | [5]; at 50.0 µM 99.6% | [6]; [8] 99% | [6]; at 50.0 µM 99.3%

COc1ccc(-c2c(C#N)c(-c3ccc(C)cc3)n(NS(=O)(=O)c3ccc(C)cc3)c(=O)c2C#N)cc1
inactive: [1]; [7] -2% | [1]; [8] 55% | [2]; [7] -2% | [2]; at 50.0 µM 68.7% | [3]; [7] -3% | [3]; [8] 44% | [4]; [7] -5% | [4]; [8] 68% | [4]; at 50.0 µM 64.1% | [5]; [7] 4% | [5]; [8] 65% | [6]; [7] -2% | [6]; [8] 62%
active: [1]; at 50.0 µM 71.3% | [2]; [8] 70% | [3]; at 50.0 µM 84.7% | [5]; at 50.0 µM 79.4% | [6]; at 50.0 µM 83.6%

O=C(/C=C/C(=O)OCCCl)OCCCl
active: [1]; [8] 95% | [2]; [8] 85% | [2]; at 50.0 µM 82.2% | [3]; at 50.0 µM 92.5% | [5]; [8] 91% | [5]; at 50.0 µM 71.2% | [6]; [8] 95% | [6]; at 50.0 µM 95.2%
inactive: [1]; [7] 5% | [1]; at 50.0 µM 69.2% | [2]; [7] -24% | [3]; [7] 4% | [3]; [8] 62% | [4]; [7] 4% | [4]; [8] 27% | [4]; at 50.0 µM -22.8% | [5]; [7] 46% | [6]; [7] 4%

CCOC(=O)C(CCSC)C(=O)OCC
inactive: [1]; [7] -1% | [1]; [8] -2% | [1]; at 50.0 µM 11% | [2]; [7] 2% | [2]; [8] 2% | [2]; at 50.0 µM 12.8% | [3]; [7] 4% | [3]; [8] -2% | [3]; at 50.0 µM -0.15% | [4]; [7] 1% | [4]; [8] -1% | [5]; [7] -3% | [5]; [8] 3% | [5]; at 50.0 µM -2.4% | [6]; [7] -3% | [6]; [8] -4% | [6]; at 50.0 µM 2.35%
active: [4]; at 50.0 µM 76.1%

Cc1ccc(C)c(NC(=O)CC2SC(=Nc3ccccc3Cl)NC2=O)c1 (stereo not given)
inactive: [1]; [7] 23% | [1]; [8] 65% | [2]; [7] 24% | [2]; [8] 60% | [2]; at 50.0 µM 58.9% | [3]; [7] 25% | [3]; at 50.0 µM 65.3% | [4]; [7] 23% | [4]; [8] 55% | [5]; [7] 33% | [6]; [7] 31% | [6]; at 50.0 µM 64.5%
active: [1]; at 50.0 µM 79% | [3]; [8] 91% | [4]; at 50.0 µM 78% | [5]; [8] 85% | [5]; at 50.0 µM 75.9% | [6]; [8] 82%

CN(C)CCSc1cc(-c2ccccc2)c2ccccc2n1
inactive: [1]; [7] -7% | [1]; at 50.0 µM 59.5% | [2]; [7] 6% | [2]; at 50.0 µM 29.9% | [3]; [7] -8% | [3]; at 50.0 µM 39.9% | [4]; [7] 26% | [4]; at 50.0 µM 21.9% | [5]; [7] 9% | [5]; at 50.0 µM 53.7% | [6]; [7] 15%
active: [1]; [8] 90% | [2]; [8] 87% | [3]; [8] 91% | [4]; [8] 94% | [5]; [8] 97% | [6]; [8] 92% | [6]; at 50.0 µM 78.2%

N=C(N)c1ccc(N=Nc2cc(/C=C/c3ccccc3)ccc2O)cc1
inactive: [1]; [7] 24% | [2]; [7] 2% | [3]; [7] 24% | [4]; [7] 3% | [5]; [7] 2% | [6]; [7] 7%
active: [1]; [8] 98% | [1]; at 50.0 µM 97.7% | [2]; [8] 99% | [2]; at 50.0 µM 99% | [3]; [8] 98% | [3]; at 50.0 µM 98.5% | [4]; [8] 98% | [4]; at 50.0 µM 98.3% | [5]; [8] 98% | [5]; at 50.0 µM 98% | [6]; [8] 98% | [6]; at 50.0 µM 98.8%
